Test results as given in PubChem BioAssay.
The source made the active and inactive calls.

Tested on: Wnt5a (protein binding on small-molecule microarray)
Test: small molecules binding Wnt5a protein – biophysical, small-molecule microarray, 635/667 nm fluorescence, primary screen (AID 1142);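 also: fluorescence read at 667 nm with signal to noise per printed feature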
Settings: 635 nm fluorescence, higher = more signal
For `COC(=O)CC=C[C@@H](C)[C@@H](C=NOC[C@@H](O)[C@H]1O[C@@H]2OC(C)(C)O[C@@H]2[C@H]1O)NS(=O)(=O)c1ccc(C)cc1`, the composite z-score was 0.242.
Work on `O=C(NN=C1C[C@@H](O)[C@@H](O)[C@@H]2[C@@H]3C(=O)N(C4CCCCC4)C(=O)[C@@H]3CC[C@H]12)OCc1ccccc1` yielded a composite z-score of 0.476.
`Cc1cc2c(nc1C)CCCCN2CC(C)ON=C[C@@H](C)[C@H](OCc1ccccc1)C(C)C` (some centres undefined) gave a composite z-score of -0.918.
`CCOC(=O)[C@H](CC(C)C)NC(=O)CCC1CC(OC(=O)NCc2cccc3ccccc23)CC2(CCCC(COC(=O)NCCC(C)C)O2)O1` (some centres undefined) showed a composite z-score of 0.0463.
With `CC(C)CON=C1C[C@@H](O)[C@@H](O)[C@@H]2[C@@H]3C(=O)N(C[C@@H]4CCCO4)C(=O)[C@@H]3CC[C@@H]12` the composite z-score was 0.0867.
In the case of `C=CC[C@@H]1C=C[C@H](ON=C(C)CCC(=O)OC[C@H]2O[C@H](c3ccccc3)C=C[C@@H]2Oc2ccc(OC)cc2)[C@@H](CO)O1`, the composite z-score was -0.278.
With `CO[C@@H]1COC(=O)CC=C[C@@H](C)[C@@H]2C=C[C@H](O)[C@@H](COC(=O)CC=C[C@H]1C)O2` the composite z-score was -0.186.
Work on `COC(=O)[C@H](C)NC(=O)CCC1CC(OC(=O)NCc2cccc3ccccc23)CC2(CCCC(COC(=O)NCC(c3ccccc3)c3ccccc3)O2)O1` (some centres undefined) yielded a composite z-score of 0.345.

Tested on: not listed separately
Test: ATP-based viability of Huh7 replicon cells – cell-based, CellTiter-Glo luminescence, basal, 48 h, cytotoxicity control for HCV replication inhibitor project, primary screen (AID 1143);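 also: Huh7 hepatoma cells carrying a hepatitis C replication reporter with no stimulus; test concentration not given here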
Settings: higher = more signal, called active from +8 up or from −8 down
In the case of `CCN1C(=O)[C@@H]2[C@H]3C(=CC[C@@H]2C1=O)C1(OCCCO1)[C@H]1O[C@H]1[C@H]3O`, the z-score was -8.11 (active).
With `CCOC(=O)[C@H](Cc1ccccc1)NC(=O)CCC1CC(OC(=O)NCCc2ccc(F)cc2)CC2(CCCC(COC(=O)NCCc3ccccc3OC)O2)O1` (some centres undefined) the z-score was -0.131 (inactive).
For `CCOC(=O)NN=C1C[C@@H](O)[C@@H](O)[C@@H]2[C@@H]3C(=O)N(c4cccc(Oc5ccccc5)c4)C(=O)[C@@H]3CC[C@H]12`, the z-score was -1.16 (inactive).
For `CCCCC#C[C@@H]1C=C[C@H](Oc2ccc(C(=O)OC)cc2)[C@@H](COC(=O)OCC)O1`, the z-score was -4.3 (inactive).
In the case of `CCCNC(=O)OC[C@H]1O[C@H](CCON=C(C)CCN2CCc3nc(CC)c(CC)cc3C2)C=C[C@@H]1Oc1ccc(OC)cc1`, the z-score was -2.1 (inactive).
With `CCC1=NOC(CCC2CC(OC(=O)NCc3cccc4c3OCO4)CC3(CCCC(COC(=O)NCCc4ccccc4OC)O3)O2)C1` (centres undefined) the z-score was -0.491 (inactive).
With `CO[C@@H]1COC(=O)CC=C[C@H](C)[C@H](OC)COC(=O)[C@H](C)NC(=O)CC=C[C@H]1C` the z-score was -0.0558 (inactive).
In the case of `C#CCCCON=C1C[C@@H](O)[C@@H](O)[C@@H]2[C@@H]3C(=O)N(C(C)(C)C)C(=O)[C@@H]3CC[C@H]12`, the z-score was 0.0285 (inactive).
For `CCOC(=O)[C@H](Cc1ccccc1)NC(=O)CCC1CC(OC(=O)NCc2ccc3c(c2)OCO3)CC2(CCCC(COC(=O)NCCC(C)C)O2)O1` (some centres undefined), the z-score was -1.05 (inactive).
In the case of `COC(=O)CC=C[C@@H](C)[C@@H](C=NO[C@H](C)c1cn([C@H](CO)Cc2ccccc2)nn1)NS(=O)(=O)c1ccc(C)cc1`, the z-score was -1.29 (inactive).
For `CCN1C(=O)[C@H]2[C@H]3[C@H](O)[C@H](O)CC(=O)[C@@H]3CC[C@H]2C1=O`, the z-score was 0.213 (inactive).
In the case of `CCO[C@H](c1cc(OC)cc([N+](=O)[O-])c1OC)[C@H](C)C=CCC(=O)OC`, the z-score was 0.0843 (inactive).
In the case of `COC(=O)[C@H](C)NC(=O)CCC1CC(OC(=O)NCCc2ccc(F)cc2)CC2(CCCC(COC(=O)NCc3cccc(C(F)(F)F)c3)O2)O1` (some centres undefined), the z-score was -0.382 (inactive).
For `CCOC(=O)[C@H](CC(C)C)NC(=O)CCC1CC(OC(=O)NCc2ccc3c(c2)OCO3)CC2(CCCC(COC(=O)NCc3cccc(C(F)(F)F)c3)O2)O1` (some centres undefined), the z-score was -0.183 (inactive).
In the case of `COC(=O)[C@H](C)NC(=O)CCC1CC(OC(=O)NCc2ccc3c(c2)OCO3)CC2(CCCC(COC(=O)NCc3cccc(C(F)(F)F)c3)O2)O1` (some centres undefined), the z-score was -0.109 (inactive).
In the case of `C[C@@H](c1ccccc1)N1C(=O)[C@H]2[C@H]3[C@H](O)[C@H](O)CC(=NO[C@@H]4O[C@H](CO)[C@@H](O)[C@H](O)[C@H]4O)[C@H]3CC[C@H]2C1=O`, the z-score was 0.573 (inactive).
In the case of `CCc1cc2c(nc1CC)CCN(CCC(C)=NO[C@H](C)c1cn([C@H](CO)Cc3ccccc3)nn1)C2`, the z-score was -0.225 (inactive).
With `O=C1C[C@@H](O)[C@@H](O)[C@@H]2[C@@H]3C(=O)N(Cc4ccccc4)C(=O)[C@@H]3CC[C@@H]12` the z-score was 0.398 (inactive).
With `COc1ccc(O[C@H]2C=C[C@@H](c3ccccc3)O[C@@H]2CON=CC[C@@H]2C=C[C@H](OC(C)=O)[C@@H](COC(C)=O)O2)cc1` the z-score was -1.06 (inactive).
With `Cc1ccc(S(=O)(=O)n2c3ccccc3c3nnc(C(=O)c4ccccc4)nc32)cc1` the z-score was -0.472 (inactive).
With `CCCNC(=O)OC[C@H]1O[C@H](CCON=C(C)CCC(=O)OC[C@H]2O[C@H](c3ccccc3)C=C[C@@H]2Oc2ccc(OC)cc2)C=C[C@@H]1Oc1ccc(OC)cc1` the z-score was -1.13 (inactive).
For `COC(=O)CC=C[C@@H](C)[C@H](OCc1cccc(-c2ccccc2)c1)C1CCCCC1`, the z-score was -0.44 (inactive).
For `O=C(NN=C1C[C@@H](O)[C@@H](O)[C@@H]2[C@@H]3C(=O)N(Cc4ccccc4)C(=O)[C@@H]3CC[C@@H]12)OCc1ccccc1`, the z-score was -0.381 (inactive).
With `COc1ccc(COC(=O)NN=C2C[C@@H](O)[C@@H](O)[C@@H]3[C@@H]4C(=O)N(Cc5ccccc5)C(=O)[C@@H]4CC[C@H]23)cc1` the z-score was -0.541 (inactive).
For `COc1ccc(O[C@H]2C=C[C@@H](c3ccccc3)O[C@@H]2CON=C(C)CCC(=O)OC[C@H]2O[C@H](c3ccccc3)C=C[C@@H]2Oc2ccc(OC)cc2)cc1`, the z-score was -0.461 (inactive).
For `CCCNC(=O)OC[C@H]1O[C@H](CCON=Cc2ccc(C(=O)N3[C@H](c4ccc(C)cc4)[C@@H](C)CC[C@H]3C(=O)OC)cc2)C=C[C@@H]1Oc1ccc(OC)cc1`, the z-score was -1.73 (inactive).
For `CCOC(=O)CCN1C(=O)[C@H]2[C@H]3[C@H](O)[C@H](O)CC(=NNC(=O)OCc4ccccc4)[C@@H]3CC[C@H]2C1=O`, the z-score was 0.13 (inactive).
With `C[C@@H](c1ccccc1)N1C(=O)[C@H]2[C@H]3[C@H](O)[C@H](O)CC(=NOCc4ccccc4)[C@H]3CC[C@H]2C1=O` the z-score was -0.416 (inactive).
In the case of `COC(=O)CC=C[C@@H](C)[C@@H](C=NOC[C@@H](O)[C@H]1O[C@@H]2OC(C)(C)O[C@@H]2[C@H]1O)NS(=O)(=O)c1ccc(C)cc1`, the z-score was 0.0198 (inactive).
For `O=C(NN=C1C[C@@H](O)[C@@H](O)[C@@H]2[C@@H]3C(=O)N(C4CCCCC4)C(=O)[C@@H]3CC[C@H]12)OCc1ccccc1`, the z-score was 0.0552 (inactive).
With `Cc1cc2c(nc1C)CCCCN2CC(C)ON=C[C@@H](C)[C@H](OCc1ccccc1)C(C)C` (some centres undefined) the z-score was -4.86 (inactive).
In the case of `CCOC(=O)[C@H](CC(C)C)NC(=O)CCC1CC(OC(=O)NCc2cccc3ccccc23)CC2(CCCC(COC(=O)NCCC(C)C)O2)O1` (some centres undefined), the z-score was -2.6 (inactive).
For `CC(C)CON=C1C[C@@H](O)[C@@H](O)[C@@H]2[C@@H]3C(=O)N(C[C@@H]4CCCO4)C(=O)[C@@H]3CC[C@@H]12`, the z-score was 1.13 (inactive).
For `C=CC[C@@H]1C=C[C@H](ON=C(C)CCC(=O)OC[C@H]2O[C@H](c3ccccc3)C=C[C@@H]2Oc2ccc(OC)cc2)[C@@H](CO)O1`, the z-score was -1.08 (inactive).
With `CO[C@@H]1COC(=O)CC=C[C@@H](C)[C@@H]2C=C[C@H](O)[C@@H](COC(=O)CC=C[C@H]1C)O2` the z-score was -0.256 (inactive).
With `COC(=O)[C@H](C)NC(=O)CCC1CC(OC(=O)NCc2cccc3ccccc23)CC2(CCCC(COC(=O)NCC(c3ccccc3)c3ccccc3)O2)O1` (some centres undefined) the z-score was -0.145 (inactive).
